# The panel holds about 83,000 compounds, 20% with a hit somewhere; the sample as a whole holds those more often.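 96-well plates, one dose, 48 hours. Percent growth reported; active if below 10.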 A number with no mark means an inactive call. Active and inactive are the calls of the source.
# System: SR leukemia
# Assay: NCI-60 one-dose screen, 48 h (100 = growth as untreated, 0 = no growth, -100 = all killed)
# Conditions: 10 µM unless noted
row,SMILES,growth
1,CC1CC2Oc3ccc(Cl)cc3C(=O)N2O1 (centres undefined),98.2%
2,COc1cccc(C(=O)NCCNc2cc(-c3cn(-c4ccccc4)nc3-c3cccc(OC)c3)ccn2)c1,2.08% (active)
3,CN(C)c1ccc(-c2ccc3[nH]c(=O)nc(-c4ccccc4)c3c2)cn1,16.2%
4,CCN(CC)CCCCCCNc1cc(OC)c(Cl)c2cccnc12,42.2%
5,NC(=N\N=C/c1ccccc1[N+](=O)[O-])/C(N)=N\N=C/c1ccccc1[N+](=O)[O-],107%
6,C[n+]1cc2cc(C(N)=O)[nH]c3c(=N)c(Cl)c(N)c1c23,37.6%
7,COc1ccc(C2=Nc3c(N)ncnc3NC(c3ccc4c(c3)OCO4)C2)cc1 (centres undefined),96.5%
8,CCN(CC)CCN1C(=O)c2c(c(C)c3c(oc4cc(O)ccc43)c2C)C1=O,-25.3% (active)
9,O=C(Nc1ccccc1Cl)Oc1ccc(-c2ccccc2)cc1,133%
10,O=C1/C(=C/c2ccc(F)cc2)C=C(c2ccccc2)N1CCc1ccccc1,46.5%
11,Cc1cc(Cl)ccc1Nc1nc(C(F)(F)F)ccc1C(=O)N/N=C/c1ccc(N(C)C)cc1,17.4%
12,CCN1CCN(c2cc(C)nc(NCc3cc(Nc4ccnc5cc(Cl)ccc45)ccc3F)n2)CC1,-18.4% (active)
13,CCN(CC)CCN1CC(O)=C(c2nc(-c3ccc(Cl)cc3)cs2)C1=N,-4.58% (active)
14,CC(=O)n1c(-c2ccc(Cl)cc2)nc2c(c1=O)C(c1ccc(Cl)cc1)c1sc3c(Cl)cccc3c1O2 (centres undefined),-14.9% (active)

# From PubChem BioAssay (NCI)
